Results published in the supplement of paper PMC10720658.
± gives the standard deviation of the averaged measurements.

system: AEK1 (Tb927.3.2440); experiment: percent reduction in TR-FRET probe signal relative to DMSO control; higher = stronger displacement of ATP-site probe (binding); settings: 1 µM; incubation time 1 h

Row | Structure (SMILES) | percent reduction in TR-FRET probe signal [%]
1 | COCC(=O)NC/C=C/c1ccc2ncnc(Nc3ccc(Oc4ccc(C)nc4)c(C)c3)c2c1 | 3.65 ± 5.5
2 | Cc1csc(-c2nnc(Nc3ccc(Oc4ncccc4-c4ccnc(N)n4)cc3)c3ccccc23)c1 | 55.7 ± 11
3 | Cc1cc(CS(=O)(=O)c2ccccc2)cc(OCc2ccc(CN3CCC[C@@H]3CO)cc2)c1 | -6.92 ± 5.9
4 | O=C(Nc1c[nH]nc1-c1nc2cc(CN3CCOCC3)ccc2[nH]1)NC1CC1 | 52 ± 14
5 | O=C(O)[C@]1(Cc2cccc(Nc3nccs3)n2)CC[C@@H](Oc2cccc(Cl)c2F)CC1 | 19.3 ± 12
6 | CC(C)(C)c1cnc(CSc2cnc(NC(=O)C3CCNCC3)s2)o1 | -4.82 ± 4.6
7 | COc1cc2ncnc(Nc3cccc(Cl)c3)c2cc1OC [AG-1478 (Tyrphostin AG-1478)] | 0.453 ± 6.3
8 | COc1ccc(F)c(F)c1C(=O)c1cnc(NC2CCN(S(C)(=O)=O)CC2)nc1N | 4.07 ± 8.4
9 | CCO.N#CC(=C(\N)Sc1ccccc1N)/C(C#N)=C(/N)Sc1ccccc1N | 0.443 ± 7.1
10 | CC(C)(C)Cn1c(N)nc2ccc(-c3[nH]c(C(C)(C)C)nc3-c3ccc(F)cc3)nc21.CS(=O)(=O)O.CS(=O)(=O)O | -14.9 ± 5.8
11 | O=C(NOCC(O)CO)c1cc(Br)c(F)c(F)c1Nc1ccc(I)cc1F (stereo not drawn) | -4.38 ± 12
12 | CCN1CCN(Cc2ccc(Nc3ncc(F)c(-c4cc(F)c5nc(C)n(C(C)C)c5c4)n3)nc2)CC1 | -4.88 ± 6.8
13 | COc1ccc2c(Oc3ccc(NC(=O)c4c(C)n(CC(C)(C)O)n(-c5ccccc5)c4=O)nc3)ccnc2c1 | 0.253 ± 6.4
14 | CNC(=O)c1cc(Oc2ccc(NC(=O)Nc3ccc(Cl)c(C(F)(F)F)c3)cc2)ccn1.Cc1ccc(S(=O)(=O)O)cc1 [Sorafenib Tosylate] | 17 ± 12
15 | COc1cc2c(Nc3ccc(NC(=O)c4ccccc4)cc3)ncnc2cc1OCCCN1CCOCC1 | 4.13 ± 16
16 | COc1cccc(-n2c(=O)[nH]c3cc(Cl)n(-c4ccc(-c5cccc(OC)c5O)cc4)c3c2=O)c1 | -7.49 ± 2.1
17 | CNCc1ccc(-c2cc(-c3nc(-c4ccc(S(=O)(=O)C(C)C)cc4)cnc3N)on2)cc1 | 0.147 ± 8.7
18 | COc1cc2nccc(Oc3ccc(NC(=O)C4(C(=O)Nc5ccc(F)cc5)CC4)cc3)c2cc1OC.O=C(O)C[C@H](O)C(=O)O [Cabozantinib malate (XL184)] | 4.34 ± 3.9
19 | COc1cc2ncnc(Nc3ccc(O)c(Br)c3)c2cc1OC | -7.2 ± 7.7

Row | Structure (SMILES) | percent reduction in TR-FRET probe signal [%]
20 | CNc1nc(Nc2cnn([C@H]3CCN(C4COC4)C[C@@H]3F)c2Cl)ncc1C(F)(F)F | 9.94 ± 3.4
21 | CC(C)Nc1cc(-c2c[nH]c(C(=O)N[C@H](CO)c3cccc(Cl)c3)c2)c(Cl)cn1 | 0.153 ± 2.1
22 | Cl.Cl.NC1(c2ccc(-c3nc4ccn5c(=O)[nH]nc5c4cc3-c3ccccc3)cc2)CCC1 | -1.31 ± 6.8
23 | C[C@H]1[C@H](C)CC[C@]2(C(=O)O)CC[C@]3(C)C(=CC[C@@H]4[C@@]5(C)C[C@@H](O)[C@H](O)[C@@](C)(CO)[C@@H]5CC[C@]43C)[C@H]12 [Asiatic Acid] | -8.28 ± 13
24 | O=C(O)c1ccc(Nc2ncc3c(n2)-c2ccc(Cl)cc2C(c2c(F)cccc2F)=NC3)cc1 | -4.14 ± 5.4
25 | COc1cc(N2CCC(N3CCN(C)CC3)CC2)ccc1Nc1ncnc(Nc2ccccc2S(=O)(=O)C(C)C)n1 | -6.14 ± 6.2
26 | Cc1cc2c(F)c(Oc3ncnn4cc(OC[C@@H](C)O)c(C)c34)ccc2[nH]1 | 20.2 ± 15
27 | Cc1ccc(-n2nc(C(C)(C)C)cc2NC(=O)Nc2ccc(OCCN3CCOCC3)c3ccccc23)cc1 [BIRB 796 (Doramapimod)] | 1.12 ± 5.4
28 | CCn1c(N)c(C(=O)NC)c(=O)c2ccc(C#C[C@@](C)(O)COC)nc21 | 10.3 ± 4.8
29 | CN1CCN(c2ccc3nc(-c4c(N)c5c(F)cccc5[nH]c4=O)[nH]c3c2)CC1 [Dovitinib (TKI-258, CHIR-258)] | 16.9 ± 16
30 | Cc1cc(Nc2nc(N[C@@H](C)c3ncc(F)cn3)ncc2Cl)n[nH]1 | 56.5 ± 16
31 | COc1cc(OC)c(/C=C/S(=O)(=O)Cc2ccc(OC)c(NCC(=O)[O-])c2)c(OC)c1.[Na+] | -3.78 ± 11
32 | O=c1ncn2nc(Sc3ccc(F)cc3F)ccc2c1-c1c(Cl)cccc1Cl | 9.39 ± 14
33 | Cc1ccccc1CN1C2=NCCN2C(=O)C2=C1CCN(Cc1ccccc1)C2 [TIC10 Analogue] | -7.4 ± 3.3
34 | O=C1NC(=O)[C@@H](c2cn3c4c(cccc24)CCC3)[C@@H]1c1c[nH]c2ccccc12 [Tivantinib (ARQ 197)] | 5.86 ± 12
35 | CC(C)n1nc(-c2ccc3oc(N)nc3c2)c2c(N)ncnc21 | -2.53 ± 6.7
36 | CC1(COc2ccc3c(c2)ncn3-c2ccc3cccc(N4CCC(N)CC4)c3n2)COC1 | 18.8 ± 11
37 | Cn1cc(-c2[nH]c3cc(NC(=O)[C@H](N)C4CCCCC4)cc4c3c2C=NNC4=O)cn1 | 76.9 ± 6.5
38 | CC(C)(C)n1nc(-c2ccc(Cl)cc2)c2c(N)ncnc21 | -1.96 ± 9.6
